Values joined by “and” are separate entries in the source; they are usually repeats but may differ in a detail not shown here. Identical values can stand only once. Results filed as inconclusive are left out. Where a structure was tested more than once in an assay, its records may differ in their call. Active and inactive are the calls of the source. The calls were made as follows: active = hit-call score of the fitted dose curve at least 0.9, where 1 is the maximum; inconclusive = response in the unintended direction; inactive = score below 0.9.
target: Peroxisome proliferator-activated receptor gamma (Homo sapiens) (UniProt P37231); experiment: ATG_PPARg_TRANS: Attagene TRANS-FACTORIAL HepG2 Assay for human Peroxisome Proliferator-activated Receptor-gamma (PPARg) (AID 2283007)
Sequence (P37231 whole entry, looked up): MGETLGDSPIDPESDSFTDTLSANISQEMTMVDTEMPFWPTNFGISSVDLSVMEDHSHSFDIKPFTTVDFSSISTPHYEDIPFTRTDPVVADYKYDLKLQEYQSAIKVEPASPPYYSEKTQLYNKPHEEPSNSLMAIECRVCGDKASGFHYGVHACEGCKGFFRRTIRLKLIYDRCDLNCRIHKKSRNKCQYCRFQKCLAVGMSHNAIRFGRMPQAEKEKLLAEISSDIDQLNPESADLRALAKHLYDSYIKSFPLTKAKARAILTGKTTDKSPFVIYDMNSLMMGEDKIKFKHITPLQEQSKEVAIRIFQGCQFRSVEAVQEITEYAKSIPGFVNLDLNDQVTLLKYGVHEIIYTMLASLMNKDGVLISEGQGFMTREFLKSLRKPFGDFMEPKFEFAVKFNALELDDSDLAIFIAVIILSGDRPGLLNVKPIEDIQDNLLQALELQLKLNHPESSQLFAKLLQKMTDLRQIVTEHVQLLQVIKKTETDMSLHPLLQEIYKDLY
Protocol: ATG_TRANS is a cell-based, multiplexed-readout assay that uses HepG2, a human liver cell line, with measurements taken at 24 hours after chemical dosing in a 24-well plate.ATG_PPARg_TRANS is one of 30 assay component(s) measured or calculated from the ATG_TRANS assay. It is designed to make measurements of mRNA induction, a form of inducible reporter, as detected with fluorescence intensity signals by Reverse transcription polymerase chain reaction (RT-PCR) and Capillary electrophoresis technology.Data from the assay component ATG_PPARg_TRANS was analyzed into 1 assay endpoint. This assay endpoint, ATG_PPARg_TRANS, was analyzed in the positive analysis fitting direction relative to DMSO as the negative control and baseline of activity. Using a type of inducible reporter, measures of mRNA for gain-of-signal activity can be used to understand the reporter gene at the transcription factor-level as they relate to the gene PPARG. Furthermore, this assay endpoint can be referred to as a primary readout, because this assay has produced multiple assay endpoints where this one serves a reporter gene function. To generalize the intended target to other relatable targets, this assay endpoint is annotated to the nuclear receptor intended target family, where the subfamily is non-steroidal.
Human liver HepG2 cells are transiently transfected with multiple reporter transcription units (MRTUs) in 6-well plates using FuGene 6 reagent (Roche; 3 ml FuGene/1 mg DNA). The MRTU constructs are regulated by a cis-regulating element (promoter). […] A major difference between the CIS and TRANS system is that in CIS activities of endogenous TFs are measured, whereas the TRANS assay evaluates changes in activities of exogenous, chimeric NR-Gal4 proteins. […] At the end of 24 hour incubation, total RNA was isolated using TriZol reagent (Invitrogen). The isolated RNA is then reverse-transcribed using oligo(dT) primer and Mo-MLV reverse transcriptase (Invitrogen) with DNAse I (Ambion) treatment for 30 min. The one-tenth of the produced cDNA was amplified by PCR using Taq DNA polymerase (Invitrogen) and two reporter sequence-specific primers. The PCR products were fluorescently labeled by primer extension with 6-arboxyfluorescein (6-FAM) 5'-labeled reporter sequence-specific primer (2 min at 95 C, 20 s at 68 C and 10 min at 72 C) and these products were digested with 5U of HpaI (New England Biolabs) for 2h at 37 C. The fragments were purified using Qiaquick PCR columns (Qiagen), analyzed on an ABI 3130xL genetic analyzer (Applied Biosystems) with peak positions identified by using a set of X-rhodamine (ROX)-labeled MapMarker1000 molecular weight standards (BioVentures). The raw capillary electrophoresis data was processed using Attagraph software (Attagene).

`OC1CCC(C2CCCCC2)CC1` (stereo not given) was tested. Which outcome did it give?
The outcome was “inactive”.

Which outcome does the source give for `Cc1cc(C)c(O)c(C)c1` here?
Its outcome is “inactive”.

For `CCC(=C(c1ccc(O)cc1)c1ccc(OCCN(C)C)cc1)c1ccccc1`, which outcome is on record?
Its outcome is “inactive”.

And the AC50?
The AC50 was 10.9 µM (active) and 9.84 µM (active) and 11.1 µM (active).

How did the outcome turn out when `CCCCCCCCOC(=O)CCCCCCCCC(=O)OCCCCCCCC` was run?
The outcome was “inactive”.

For `c1ccc2c(c1)Cc1ccccc1-2`, which outcome is on record?
Its outcome is “inactive”.

Which outcome does the source give for `CN(C)C=O` here?
Its outcome is “inactive”.

`CC(C)(C)CC(C)(C)c1ccc(O)c(-n2nc3ccccc3n2)c1` was tested. Which outcome did it give?
The outcome was “inactive”.

Which AC50 does the source give for `CCCOC(=O)c1ccc(O)cc1` here?
Its AC50 is 45.6 µM (active).

With `CC[C@H](C)[C@@H](C(=O)O)n1sc2ccccc2c1=O` as the compound, how does the AC50 read?
Its AC50 is 100 µM (active).

Which results are given for `CCCCCCCCCCCCCC[N+](C)(C)C`?
outcome: inactive; AC50: 26.6 µM (active)

With `CCCCCCCCCCCCN1CCCC1=O` as the compound, how does the outcome read?
The outcome was “inactive”.

For `CCCCCCCC(=O)O`, which outcome is on record?
The outcome was “inactive”.

How did the outcome turn out when `Cc1ccc(S(=O)(=O)O)c(C)c1` was run?
Its outcome is “inactive”.

With `c1ccc2cc3c(ccc4ccccc43)cc2c1` as the compound, how does the AC50 read?
The AC50 was 16.9 µM (active) and 6.24 µM (active) and 6.09 µM (active).

With `CCC(C)(C)C1CCC(O)CC1` (stereo not given) as the compound, how does the outcome read?
Its outcome is “inactive”.

Which AC50 does the source give for `O=C(/C=C/c1ccc(O)cc1)CC(=O)/C=C/c1ccc(O)cc1` here?
The AC50 was 3.49 µM (active).

`CCCCC(CC)COC(=O)CCCCC(=O)OCC(CC)CCCC` (stereo not given) was tested. Which outcome did it give?
Its outcome is “inactive”.

`FC(F)(I)C(F)(F)C(F)(F)C(F)(F)C(F)(F)C(F)(F)I` was tested. Which AC50 did it give?
The AC50 was 14.4 µM (active).

For `COc1cc(CCC(=O)CC(=O)CCc2ccc(O)c(OC)c2)ccc1O`, which AC50 is on record?
Its AC50 is 4.39 µM (active).

With `CCCCCCCCCCCCc1ccccc1S(=O)(=O)O` as the compound, how does the outcome read?
Its outcome is “inactive”.

For `Nc1cccc2c(N)cccc12`, which outcome is on record?
Its outcome is “inactive”.

For `C=C(C)C(=O)OCCC(F)(F)C(F)(F)C(F)(F)C(F)(F)C(F)(F)C(F)(F)F`, which outcome is on record?
The outcome was “inactive”.

Which outcome does the source give for `Oc1cccc(O)c1` here?
Its outcome is “inactive”.

Which AC50 does the source give for `CCc1nn(C2CCCCC2)c2cc(C3(C#N)CCC(C(=O)O)CC3)ccc12` (stereo not given) here?
Its AC50 is 1.44 µM (active).

With `O=C1OC2(c3ccccc31)c1cc(Br)c(O)c(Br)c1Oc1c2cc(Br)c(O)c1Br` as the compound, how does the outcome read?
Its outcome is “inactive”.

What about the AC50 of the same compound?
The AC50 was 51.8 µM (active).

For `c1ccc2c(c1)ccc1ccccc12`, which outcome is on record?
Its outcome is “inactive”.

For `Cc1cc(CCN2CCN(c3nsc4ccccc34)CC2)cc2c1NC(=O)CC2(C)C`, which AC50 is on record?
Its AC50 is 3.26 µM (active).

`CC(C)CCCCCCOC(=O)CCCCC(=O)OCCCCCCC(C)C` was tested. Which outcome did it give?
Its outcome is “inactive”.

With `O=c1c(-c2ccc(O)cc2)coc2cc(O)ccc12` as the compound, how does the AC50 read?
The AC50 was 27.3 µM (active) and 20.3 µM (active) and 65.3 µM (active).

Which outcome does the source give for `CCCCOCCO` here?
The outcome was “inactive”.

How did the AC50 turn out when `CCCCC[C@H](O)CC(=O)CCc1ccc(O)c(OC)c1` was run?
Its AC50 is 27.8 µM (active).

Which outcome does the source give for `NCC(F)(F)C(F)(F)C(F)(F)C(F)(F)C(F)(F)C(F)(F)C(F)(F)F` here?
Its outcome is “inactive”.

`C#C[C@]1(O)CC[C@H]2[C@@H]3CCC4=CC(=O)CC[C@@H]4[C@H]3CC[C@@]21C` was tested. Which outcome did it give?
The outcome was “inactive”.

Which AC50 does the source give for `CCN(CC)CCNc1ccc(CNC=O)c2sc3ccc(OC)cc3c(=O)c12` here?
Its AC50 is 0.718 µM (active).

How did the AC50 turn out when `CC(=O)NC1(c2cccc(F)c2)CCN(CC[C@@]2(c3ccc(Cl)c(Cl)c3)CN(c3ccccc3)C(=O)CO2)CC1` was run?
Its AC50 is 49.1 µM (active).

`ClC1=C(Cl)C(Cl)(Cl)C(Cl)=C1Cl` was tested. Which outcome did it give?
Its outcome is “inactive”.

For `NC(=O)N1C(=O)C(C(=O)c2cc(Cl)cs2)c2cc(F)c(Cl)cc21` (stereo not given), which AC50 is on record?
Its AC50 is 2.71 µM (active).

From PubChem BioAssay (EPA / NIEHS)
